# CYP2C9 act: activators of human CYP2C9. P11712. recombinant CYP2C9, luciferin-H conversion, luminescence; active compounds read high; factor 1 = untreated enzyme, 0 = blocked. activation factor at 5 µM. hit rate 1.4% among 96,000. AID 1024;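 active = activation factor of 2 or more for CYP2C9 at a 5 µM dose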;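 note: 0 = sulfaphenazole-blocked wells and 1 = vehicle-only wells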
# Mac1 fbg inh: inhibitors of human CD11b/CD18 binding to fibrinogen. P05107+P11215. K562 CD11b/CD18 adhesion to fibrinogen, ATPlite luminescence; Mn2+ added to activate the integrin. inhibition, % at 10 µM. hit rate 0.54% among 93,000. AID 1497;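 active = primary inhibition of 50% or more at 10 µM, then 40% or more on retest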
# Target sequence (P05107 whole entry, looked up, other chains not shown): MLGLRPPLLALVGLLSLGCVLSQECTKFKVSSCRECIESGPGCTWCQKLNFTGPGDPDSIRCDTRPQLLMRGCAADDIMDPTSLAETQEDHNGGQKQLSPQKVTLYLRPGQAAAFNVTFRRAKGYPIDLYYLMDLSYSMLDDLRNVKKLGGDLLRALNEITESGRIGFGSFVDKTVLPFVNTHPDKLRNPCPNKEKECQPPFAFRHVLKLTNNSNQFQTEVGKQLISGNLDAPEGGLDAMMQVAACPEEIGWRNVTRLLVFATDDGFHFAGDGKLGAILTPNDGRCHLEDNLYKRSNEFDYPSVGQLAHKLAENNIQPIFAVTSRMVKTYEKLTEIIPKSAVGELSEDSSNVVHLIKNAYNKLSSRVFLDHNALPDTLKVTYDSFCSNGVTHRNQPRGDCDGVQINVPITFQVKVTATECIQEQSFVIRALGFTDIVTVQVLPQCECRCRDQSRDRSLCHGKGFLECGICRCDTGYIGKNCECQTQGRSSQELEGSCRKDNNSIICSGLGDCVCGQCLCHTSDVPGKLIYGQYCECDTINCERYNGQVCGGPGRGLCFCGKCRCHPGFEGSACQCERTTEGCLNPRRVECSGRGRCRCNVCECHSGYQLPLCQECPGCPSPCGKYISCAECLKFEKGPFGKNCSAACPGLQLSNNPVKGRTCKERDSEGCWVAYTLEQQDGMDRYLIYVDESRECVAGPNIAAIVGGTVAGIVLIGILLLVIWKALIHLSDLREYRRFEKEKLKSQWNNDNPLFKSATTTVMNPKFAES
# CD11b adhes enh: CD11b/CD18-fibrinogen binding enhancement | P05107+P11215 | K562 CD11b/CD18 adhesion to fibrinogen, ATPlite luminescence | activation, % at 10 µM | hit rate 0.07% among 93,000 | AID 1499;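 active = 10 µM primary screen giving 50% or more activity, confirmed by 40% or more on retest at that dose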
# CYP2C19 inh: inhibitors of human CYP2C19 | P33261 | CYP2C19 Supersomes, luciferin-H EGE luminescence, 30 min | AID 778 | hit rate 21% among 96,000 | inhibition, % at 5 µM;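 active = CYP2C19 inhibition above a set limit at 5 µM in the primary screen, cut at about 50% in these data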;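 note: plate controls were negative control wells for no effect and 2.5 mM tranylcypromine positive control for full effect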
# CYP2C9 inh: inhibitors of human CYP2C9. hit rate 20% among 96,000. CYP2C9 Supersomes, luciferin-H conversion, luminescence. AID 777. P11712. inhibition, % at 5 µM;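 active = blocking of liver enzyme CYP2C9 beyond about 50% at 5 µM, limit read from the data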
# CYP2C19 act: activators of human cytochrome P450 2C19. P33261. recombinant CYP2C19, luciferin-H EGE luminescence; active compounds read high; 0 = fully inhibited enzyme, 1 = untreated enzyme. activation factor at 5 µM. 96,000 tested, under 10 active;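 active = activation factor of at least 2 at 5 µM in the primary screen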;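 note: 0 = wells with 2.5 mM tranylcypromine and 1 = vehicle-only wells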
# An asterisk follows results filed as active; . = no result given. The list is not random: actives were taken first. Their share in the collection is about 28%.
SMILES,CYP2C9 act,Mac1 fbg inh,CD11b adhes enh,CYP2C19 inh,CYP2C9 inh,CYP2C19 act
CCN(CC)C(=O)CSc1nc2ccccc2c(=O)n1-c1cccc(OC)c1,0.3,4,0,33,71*,0.7
COc1cc(NC(=O)c2ccco2)c(OC)cc1NC(=O)CSc1ncc(-c2ccc(F)cc2)[nH]1,1,-5,0,-4,0,1
O=C(C1CCCN(S(=O)(=O)c2cccc3nonc23)C1)N1CCN(c2ccccc2)CC1 (stereo not drawn),0.4,-1,0,60*,60*,0.4
Cc1cc(C(=O)NCCCn2ccnc2)cs1,0.3,-14,-5,88*,66*,0.1
COc1ccc(CCn2c(C)cc(C(=O)CSc3nnnn3-c3ccccc3)c2C)cc1,2.4*,0,-1,16,-140,0.8
Cc1ccc(N(C)C(=O)N2CCN(c3ccccn3)CC2)cc1,0.5,5,-5,21,53*,0.8
O=C(NC1CC2CCCC(C1)N2S(=O)(=O)c1ccccc1)c1ccccc1 (stereo not drawn),0.7,36,5,63*,32,0.4
COc1cc(NS(=O)(=O)c2ccc(C)cc2)ccc1-n1cnnn1,0.3,-2,1,44,72*,0.6
CC(=O)Nc1ccc2nc(SCC(=O)Nc3ccc(N4CCOCC4)c(Cl)c3)sc2c1,0.2,.,.,45,76*,0.6
CCNc1nc(NC(C)(C)C)nc(N(C#N)CC)n1,0.6,.,.,21,38,0.8
CCC(=O)N1CCN(c2ccc(NC(=O)c3cc4ccccc4o3)cc2Cl)CC1,0.5,17,-1,36,50*,0.6
Cc1c(C(=O)N2CCc3ccccc3C2)sc2nc(-c3ccccc3)cn12,0.5,10,-5,59*,53*,0.4
O=C(CCCSc1nc2sc3c(c2c(=O)[nH]1)CCC3)NCCO,0.8,-7,-1,6,16,0.9
CS/C(=N\S(=O)(=O)c1cccs1)NC(=O)CSc1nc2ccccc2s1,0,50,-4,80*,100*,0.2
O=C(O)C1CCCCC1C(=O)NCCCCc1ccccc1 (stereo not drawn),0.6,9,3,4,44,1
CC(NC(=O)CCC(=O)NC(C)C1COc2ccccc2O1)C1COc2ccccc2O1 (stereo not drawn),0.6,-19,-7,42,38,0.6
CCOC(=O)C1CCN(C(=O)CSCc2nc(-c3ccc(OCC)cc3)oc2C)CC1,0.2,26,2,54*,81*,0.5
Cc1ccc(-c2cnn(-c3cccc([N+](=O)[O-])c3)c2N)cc1,1.2,.,.,38,-20,0.6
CC1(C)CC(=O)C(/C=N/c2ncccc2C(=O)O)=C(O)C1,1,-11,-3,-9,2,1.1
CN(C)c1ccc(C(=S)N2CCN(c3ccccc3)CC2)cc1,0.9,-4,-2,49,14,0.5
Cc1ccc(N(CC(O)CON=C2c3ccccc3-c3ccccc32)S(C)(=O)=O)cc1 (stereo not drawn),0.5,44,-5,47,53*,0.5
CCOC(=O)c1cnn(-c2ccccc2)c1N,1,-22,-2,10,3,0.9
CCOC(=O)c1nnc(-c2ccccc2)nc1NCc1ccccc1,0.6,.,.,12,37,0.9
Cc1ccc(C)n1-c1ccc(-c2nnco2)cc1,0.9,10,7,43,10,0.6
CCS(=O)(=O)c1ccc(-c2csc(-c3ccccc3)n2)c(Cl)c1Cl,0.9,74,-6,16,14,0.8
SMILES,CYP2C9 act,Mac1 fbg inh,CD11b adhes enh,CYP2C19 inh,CYP2C9 inh,CYP2C19 act
CCOC(=O)C(C(=O)NCc1ccc(F)cc1)c1ncc(C(F)(F)F)cc1Cl (stereo not drawn),1,-22,1,22,4,0.8
CCOC(=O)c1cc2occc2n1CC(=O)Nc1ccc(OC)cc1OC,0.6,-10,1,37,37,0.6
Cc1cc(C)c(C#N)c(Sc2nnnn2-c2ccccc2)n1,0.8,-11,-1,57*,18,0.4
Cc1nn(C)c(C)c1S(=O)(=O)N1CCCC(C(=O)N2CCN(c3ccccc3)CC2)C1 (stereo not drawn),0.6,4,4,58*,40,0.4
CNc1sc(C(=O)c2ccccc2F)c(N)c1-c1nc2ccccc2s1,0.2,20,-3,89*,84*,0.1
Cc1cc(C)n(CC(O)Cn2c3ccccc3c3ccccc32)n1 (stereo not drawn),0.4,12,2,82*,61*,0.2
NC(=O)CSc1nnc(Cc2cccs2)n1C1CCCCC1,1.1,-2,-2,-6,-11,1.1
COc1cccc(OC)c1C(=O)Nc1cc(Cl)ccc1N1CCOCC1,0.4,-18,1,41,62*,0.6
CC1(C)CC(=O)C(C=Nc2ccc3cn[nH]c3c2)=C(O)C1,0.8,-3,0,54*,17,0.5
COc1ccc(NC(=O)c2oc3ccccc3c2NC(=O)c2ccc3c(c2)OCO3)cc1,0.5,-15,-2,36,55*,0.6
COc1ccc(N2CCN(CCCn3c(=S)[nH]c4ncccc4c3=O)CC2)cc1,0.9,62*,3,12,7,0.9
Cc1ccc2c(c1)N(CC(=O)Nc1ccc3c(c1)OCCO3)C(=O)CO2,0.8,-9,-2,21,17,0.8
CC(=O)N1CCCc2cc(S(=O)(=O)N3CCN(c4ccccn4)CC3)ccc21,0.8,12,-6,16,19,0.8
CS(=O)(=O)N(CC(=O)NC1CCCC1)Cc1ccc(Cl)cc1,0.7,3,3,58*,26,0.4
CC(C)Oc1ccc2c3c(c(=O)oc2c1)CCC3,0.8,2,2,79*,24,0.2
COc1ccc(Cn2nnnc2C(C(C)C)N2CCc3ccccc32)cc1 (stereo not drawn),0.3,3,1,71*,68*,0.3
CCOC(=O)c1c(NC(=O)C2c3ccccc3Oc3ccccc32)sc(C(=O)N(CC)CC)c1C,0,-5,-4,39,98*,0.6
COc1ccc2c(Cl)c(C(=O)N/N=C/c3c(C)[nH]c4ccccc34)sc2c1,.,-14,50,.,.,.
COc1ccc(-c2nnc(SCc3cccc(C#N)c3)o2)cc1,1.1,0,-5,20,-8,0.8
O=C(NCCC1=CCCCC1)C1CCCN(S(=O)(=O)c2cccnc2)C1 (stereo not drawn),0.5,-6,1,58*,54*,0.4
CCOC(=O)c1sc(NC(=S)NC(=O)C23CC4CC(CC(C4)C2)C3)cc1C,.,-7,0,.,.,.
CC(C)CCn1c(Br)nc2c1c(=O)n(CC(N)=O)c(=O)n2C,1,32,-3,9,1,0.9
